According to PubChem BioAssay AID1863 (Southern Research Specialized Biocontainment Screening …, 2009):
In all, about 300,000 compounds went through this assay and about 480 (0.16%) were called active.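 How the source made its calls: active means inhibition over 29.93%, a cutoff 3 SD above the screen mean, later confirmed by dose response; inconclusive means inhibition over 29.93% but no dose response follow-up; inactive means inhibition at most 29.93% or unconfirmed.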 A selection follows. Results with a measured potency or affinity are listed apart.

Test: PhoP-dependent GFP reporter repression – Salmonella Typhimurium, primary screen (AID 1863);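 further: 0% = low Mg2+ inducing control and 100% = high Mg2+ repressing control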
Details: S. Typhimurium PhoP-regulated promoter GFP reporter, 4 h; at 50 µM; active compounds read high

inhibition, inactive:
O=S(=O)(/N=C(/NNS(=O)(=O)c1ccccc1)c1ccccc1)c1ccccc1 -3.53%
CCN(CC)CCN(C)c1ccc(N2C(=O)C3CC=CCC3C2=O)cc1[N+](=O)[O-] (stereo not given) -7.43%
COc1ccc(Nc2nc(NCC3CCCO3)c3ccccc3n2)c(OC)c1 (stereo not given) 0.13%
Oc1ccc(Nc2nc(NCC3CCCO3)c3ccccc3n2)cc1 (stereo not given) -10.2%
Oc1ccccc1Nc1nc(NCC2CCCO2)c2ccccc2n1 (stereo not given) 13.1%
c1ccc(Nc2nc(NCC3CCCO3)c3ccccc3n2)cc1 (stereo not given) -1.89%
COCCOCC(O)CN1CCN(c2ccccc2)CC1 (stereo not given) 4.06%
COc1ccccc1-c1noc(-c2ccccc2C(=O)NCC2CCCO2)n1 (stereo not given) -3.19%
O=C(O)c1cccc(Nc2c3ccccc3nc3ccccc23)c1 10.2%
COc1ccc(Nc2c3c(nc4ccccc24)CCC3)cc1 12.7%
Fc1cccc(Nc2c3c(nc4ccccc24)CCC3)c1 6.97%
Cc1ccc2nc3c(c(Nc4ccccc4)c2c1)CCC3 21.7%
COc1ccc(Nc2c3ccccc3nc3ccccc23)cc1 -2.51%
Cc1cc(Nc2cccc(O)c2)c2ccccc2n1 13.6%
CCOc1ccc(Nc2nc(N)c3ccccc3n2)cc1 29.9%
c1ccc(Nc2c3c(nc4ccccc24)CCC3)cc1 20.2%
Nc1n[nH]c(N)c1N=Nc1ccccc1F -3.09%
CCC(=O)Nc1ccc(C(=O)CSc2nc(N)cc(N)n2)cc1 4.88%
CS(=O)(=O)N1CCN(c2ccccc2NC(=O)c2cccnc2)CC1 -0.66%
CC(C)CCNC(=O)c1c(CSc2ccccc2)noc1C(=O)NCc1ccccc1 -1.54%
Cc1cc(-c2nnc(SCC(=O)Nc3ccc(F)cc3F)n2N)n[nH]1 -6.5%
COc1ccc(S(=O)(=O)N2CCC(C(=O)Nc3c(F)cccc3F)CC2)cc1 14.7%
Cn1c(=O)[nH]c(=O)c2c1nc(CN1CCN(c3ccc(F)cc3)CC1)n2CCCc1ccccc1 -9.74%
CO[C@@]12[C@H](COC(N)=O)C3=C(C(=O)C(C)=C(N)C3=O)N1C[C@@H]1N[C@@H]12 17.4%
COc1ccc(C(=O)N2CCN(c3ncccn3)CC2)cc1 6.73%
COc1ccc(-n2c(SCc3cccnc3)nc3c(c2=O)SCC3)cc1OC -5.3%
Cc1ccccc1OCC(=O)NCC(=O)N/N=C/c1cccc([N+](=O)[O-])c1 -0.52%
CCS(=O)(=O)Nc1c(C)n(C)n(-c2ccccc2)c1=O -5.83%
NS(=O)(=O)c1ccc(CNC(=O)c2cc(-c3cccnc3)nc3ccc(Br)cc23)cc1 -5.23%
Cc1ccccc1N1CCN(C2CCCN(C(=O)c3ccccn3)C2)CC1 (stereo not given) -6.14%
CCn1cc(C(=O)O)c(=O)c2cc(F)c(N3CCN(C(=S)NC(=O)c4cc(OC)cc(OC)c4)CC3)cc21 23.2%
CCn1cc(C(=O)O)c(=O)c2cc(F)c(N3CCN(S(=O)(=O)c4ccc(NC(=O)OC)cc4)CC3)cc21 -9.02%
C=CCCCCCCCCC(=O)N1CCN(c2cc3c(cc2F)c(=O)c(C(=O)O)cn3CC)CC1 11.3%
CCn1cc(S(=O)(=O)c2ccc(OC)cc2)c(=O)c2cc(F)c(N3CCN(C)CC3)cc21 -6.69%
CCn1cc(C(=O)O)c(=O)c2cc(F)c(N3CCN(S(=O)(=O)c4ccc(Br)cc4)CC3)cc21 3.63%
Cc1cccc(C(=O)NC(=S)N2CCN(C(=S)NC(=O)c3cccc(C)c3)CC2)c1 12.1%
CCn1cc(C(=O)O)c(=O)c2cnc(N3CCN(C(=S)NC(=O)c4ccc(OC)cc4)CC3)nc21 1.6%
CCc1sc(C(=O)Nc2cccnc2)cc1Br -5.61%
COc1ccc2[nH]cc(CCNC(=O)c3ccc4ccccc4n3)c2c1 -0.1%
CCC(=O)N1CCc2cc(Br)cc(S(=O)(=O)N3CCC(C(=O)NC(C)C)CC3)c21 3.79%
CNc1cc(CSC)nc(SCc2ccc(Cl)c(Cl)c2)n1 -2.03%
O=C(c1ccc2ncsc2c1)N1CCCCC1 0.96%
O=C(O)CCSc1nc2ccccc2n1Cc1ccccc1 -0.57%
NC(=O)CN(c1ccc([N+](=O)[O-])cc1)S(=O)(=O)c1ccccc1 10%
CN(C)C(=O)/C(C#N)=C\c1cc(Br)c(Sc2ccc(Cl)cc2)o1 2.32%
Cc1nc2c(C)cccn2c(=O)c1NC(=O)c1ccco1 6.47%
CCNC(=O)CN1C(=O)NC2(CCOc3ccccc32)C1=O (stereo not given) -2.64%
CCn1cc(C(=O)O)c(=O)c2cnc(N3CCN(C(=S)NC(=O)c4ccc(Cl)cc4)CC3)nc21 30.7%
CCn1cc(C(=O)NCc2cccc(F)c2)c(=O)c2cc(F)c(N3CCN(C(=O)c4ccco4)CC3)cc21 12.3%
CCn1cc(C(=O)N/N=C(/C)c2ccc(F)cc2)c(=O)c2cc(F)c(N3CCCC3)cc21 -8.17%
CCn1cc(C(=O)O)c(=O)c2cnc(N3CCN(C(=S)NC(=O)c4ccccc4)CC3)nc21 18.2%
Cc1c(Cl)cccc1NC(=S)N1CCOCC1 -2.07%
O=C(Nc1c2c(nn1-c1cccc(Cl)c1)CS(=O)(=O)C2)C1CC1 -4.19%
CCNC(=S)Nc1ccc(-c2nc3ccccc3[nH]2)cc1 -10.4%
COc1ccc(NC(=O)c2cn3c(nc4ccccc43)c(C#N)c2C)cc1 -3.66%
CC1CCN(S(=O)(=O)c2ccc3c(c2)c(=O)c(C(=O)N2CCOCC2)cn3C)CC1 -0.29%
Cc1c(CC(=O)N[C@@H](C)C(=O)O)c(=O)oc2c(C)c3occ(-c4ccccc4)c3cc12 9.42%
C=CCN(Cc1nc(-c2ccccc2)no1)C(=O)c1ccc2c(c1)OCO2 1.88%
O=[N+]([O-])c1ccc(/C=N/NC(=S)Nc2ccccc2)o1 18.4%
O=C(/C=C/c1cccc([N+](=O)[O-])c1)NCCSCc1cccc(Cl)c1 -1.04%
CCCCCCCCCC(=O)N1CCN(c2cc3c(cc2F)c(=O)c(C(=O)O)cn3CC)CC1 6.32%
CCn1cc(C(=O)O)c(=O)c2cnc(N3CCN(C(=S)NC(=O)c4ccc(F)c(F)c4)CC3)nc21 7.64%
CCOC(=O)c1sc(N)c(C#N)c1CSc1nnc(C2CC2)n1N 0.84%
COc1cccc2c1OC[C@@H](CO)[C@H]2N(C)C(=O)Nc1ccc(Cl)cc1 -5.57%
CO[C@@]1(NC(=O)CSCC#N)C(=O)N2C(C(=O)O)=C(CSc3nnnn3C)CS[C@@H]21 2.92%
Cn1nnnc1SCC1=C(C(=O)O)N2C(=O)C(NC(=O)C3CC3c3ccccc3)C2SC1 (stereo not given) 5.81%
COC(=O)C(C)Oc1cc(OC(C)C(=O)OC)c2c(-c3ccccc3)cc(=O)oc2c1 (stereo not given) -1.83%
c1ccc(-c2ccccn2)nc1 1.51%
c1ccc(-c2ccc(-c3ccccn3)nn2)nc1 17.9%
C[C@H](NC(=O)C1CC(=O)N(c2ccc3c(c2)OCCO3)C1)C(=O)NC1CCCC1 (stereo not given in full) -3.6%
CCN(CC)C(=O)COc1ccc(N(C)S(=O)(=O)c2ccc(NC(C)=O)cc2)cc1 -5.37%
COc1cc(-c2nc(N)n[nH]2)cc(OC)c1OC -10.2%
COc1cc(Nc2ncnc(N)n2)cc(OC)c1OC -3.05%
COc1cccc(OCCNc2cc(Cl)ccc2[N+](=O)[O-])c1 6.62%
Cc1ccc(NC(=O)C2(C)Cc3ccccc3C(=O)O2)cc1 (stereo not given) -8.33%
CC1CCN(CC(=O)Nc2cccc(C(=O)Nc3cccc(C(F)(F)F)c3)c2)CC1 0.24%
O=C(CNC(=O)c1ccccc1)Nc1cccc(C(F)(F)F)c1 -8.93%
O=C1CCN(N=Nc2cccc(Cl)c2)N1 -4.47%
COc1ccc(N2CCN(C(=O)CN(C3CCCCC3)S(C)(=O)=O)CC2)cc1 -3.93%
O=S(=O)(NCc1ccccc1)NCc1ccccc1F -1.32%
O=C(O)c1ccc(CNCc2ccccc2F)cc1 0.78%
Cc1csc(C(=O)O)c1NC(=O)c1c(Cl)cccc1Cl -3.3%
CCn1nc(C(=O)N2CCN(Cc3ccc4c(c3)OCO4)CC2)c2ccccc2c1=O -2.79%
CCOC(=O)c1cn(CC)c2cc3c(cc2c1=O)OCO3 7.75%
CCn1ccc(=O)c2cc3c(cc21)OCO3 2.11%
CCn1cc(C(=O)N[C@H](C(=O)O)C(C)C)c(=O)c2cc3c(cc21)OCO3 25.9%
Cn1c(SCC(=O)NC2CCCCC2)nnc1-c1cc2cc(Cl)ccc2o1 5.87%
CCC(=O)NC(c1cccs1)c1ccc2cccnc2c1O (stereo not given) 27%
CC(C)CC(=O)NC(c1cccs1)c1ccc2cccnc2c1O (stereo not given) 9.48%
O=C1OCc2cc(NC(=O)C3CCCO3)ccc21 (stereo not given) 13.1%
COc1ccc(Cc2nc3ccc(C(=O)N4CCC[C@H]4CO)cc3o2)cc1 -5.77%
COc1ccc2[nH]c3c(Cl)ncnc3c2c1 2%
COc1ccc2[nH]c3c(=S)nc[nH]c3c2c1 11.1%
Cc1ccc(C)c2c1[nH]c1ccccc12 -11.2%
Cc1cc2[nH]c3ccccc3c2c(C)n1 17.6%
